Screening data (PubChem BioAssay)
Hits are enriched below; roughly 0.93% of the tested compounds scored in any of these assays.
HIF activator = HIF pathway transcriptional activation; activation, % at 7.5 µM (by protocol); U2OS HRE-luciferase reporter, luminescence; normalized: DMSO 0%, desferrioxamine 100%; 300,000 tested, 0.32% active;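 active = mean activation of at least 10% of the iron chelator positive control signal, with at least half of replicates also reaching 10%; inconclusive = mean and replicate majority disagree about reaching 10%; inactive = mean and most replicates under 10%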
697 NFkB inh = inhibitors of the PMA/ionomycin-induced NF-kB reporter in 697 B cells | 697 B-cell NF-kB luciferase reporter, 16 h | inhibition, % at 4 µM | 330,000 tested, 0.33% active | AID 435022; in the data active = inhibition above about 35%
CFTR F508del cor = correctors of CFTR F508del function in bronchial epithelial cells. CFBE cells, YFP halide quenching; stimulated with forskolin plus potentiator P3; % fluorescence drop versus neutral controls. activity (quench increase), % at 7.58 µM. 350,000 tested, 0.36% active;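 active = mean added fluorescence quench of at least 8% versus neutral control, with both replicates also reaching 8%; inconclusive = only one of the mean or replicate conditions met; inactive = mean below 8% and not both replicates reaching 8%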;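 also: cells transiently co-express mutant CFTR-F508del with the halide-sensitive YFP; corrector assay measuring rescue of mutant channel to the surface after 24 h compound exposure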
Jurkat NFkB inh = inhibitors of the PMA/ionomycin-induced NF-kB reporter in Jurkat cells | 330,000 tested, 0.53% active | AID 435003 | PMA/ionomycin-induced NF-kB luciferase reporter, luminescence | inhibition, % at 4 µM; in the data active = inhibition above about 50%
* hit, by the source's call; ? = inconclusive; / = no result given.

SMILES | HIF activator | 697 NFkB inh | CFTR F508del cor | Jurkat NFkB inh
CC1(S(=O)(=O)O)CC(=O)c2ccccc2C1=O (stereo not drawn) | 0.1 | -34.1 | 8.1* | -5.4
O=C(N/N=C/c1cc(Br)ccc1O)C(c1ccncc1)N1CCOCC1 (stereo not drawn) | 12.2* | -9.0 | / | -8.0
COc1cccc(-c2cc3nc(-c4ccccc4)cc(=O)n3[nH]2)c1 | 3.0 | -50.2 | 11.6* | 4.9
COc1ccc(C#Cc2ccc3c(c2)O[C@H](CN(C)C(=O)Nc2cccc(OC)c2)[C@H](C)CN([C@H](C)CO)S3(=O)=O)cc1 | / | / | 8.6* | /
COc1cccc(C(NC(C)=O)c2ccc3cccnc3c2O)c1 (stereo not drawn) | 38.0* | -21.2 | 3.6 | 46.2
CCCn1c(C)cc(C(=O)COc2ccc(C)nc2[N+](=O)[O-])c1C | 0.4 | -7.5 | / | -3.0
c1ccc(Cc2nnc(-c3ccccc3)o2)cc1 | 9.7* | -35.5 | / | -55.2
CCN(C(=O)COC(=O)c1cc2c(s1)CCCC2)c1c(N)n(Cc2ccccc2)c(=O)[nH]c1=O | / | -16.9 | 15.1* | -17.2
COc1ccc2c(c1)-c1nc(NC(=O)c3ccco3)sc1CC2 | 9.9* | -75.7 | / | -46.9
C=CCN1C(=O)c2ccccc2Sc2ccc(C(=O)N3CCN(C)CC3)cc21 | 10.1* | 2.9 | / | -7.3
COc1cc2nc(Nc3ccc(C)c(C)c3)nc(N)c2cc1OC | 0.9 | -11.7 | 1.6 | 21.3
CCCC(C)NC(=O)CN1C(=O)NC2(CCc3ccccc32)C1=O (stereo not drawn) | 39.6* | 6.4 | -1.0 | 15.3
Cc1cccc(-c2nsc(SCC(=O)c3ccc(Cl)cc3)n2)c1 | 227.9* | 13.6 | / | 11.5
CC(C)C[C@H]1CN([C@@H](CC(C)C)CN2CCC[C@@H]2CN2C(=S)NC[C@@H]2Cc2ccc(O)cc2)C(=S)N1CCc1ccccc1 | / | / | 8.8* | /
COc1cccc2c1C(=O)c1c(O)c3c(c(O)c1C2=O)CC(O)(C(C)=O)CC3OC1CC(N(C)C)C(O)C(C)O1 (stereo not drawn) | / | / | 33.9* | /
CCNC(=O)[C@H]1[C@H](CO)[C@H]2Cn3c(ccc(-c4ccc(OC)cc4)c3=O)[C@@H]1N2CC | / | / | -1.3 | /
CCN(C(=O)CSc1ncn[nH]1)C1CCCCC1 | 77.0* | 16.0 | / | -2.8
COC(=O)CSc1nc2cc(C)cc(C)c2cc1C#N | -30.6 | 15.1 | / | -60.6
COc1ccc2oc(C(=O)N3CCN(C(=O)c4ccco4)CC3)c(C)c2c1 | 0.0 | 2.7 | 14.3* | -9.3
CCCN1[C@@H]2c3ccc(-c4ccccc4F)c(=O)n3C[C@@H]2[C@@H](CO)[C@@H]1C(=O)N1CCCCC1 | / | / | 1.6 | /
CC(=O)Nc1cccc(-c2ccnc3c2CC(C)(C(=O)NCc2cccs2)O3)c1 (stereo not drawn) | / | / | 9.9* | /
COc1ccc(NC(=O)c2ccc(NC(=O)c3nc4nccc(C)n4n3)cc2)cc1 | / | -4.1 | 26.9* | 0.3
O=C(CSc1nc(-c2ccccc2Cl)ns1)c1ccc(Cl)cc1 | 0.0 | 18.6 | / | 7.6
CCN1C(=O)c2cccc3c(S(=O)(=O)N(C(C)=O)c4ccc(OC(C)=O)cc4)ccc1c23 | / | 17.9 | 15.6* | -10.8
Cc1cccc(C(=O)N(Cc2ccco2)c2c(N)n(Cc3ccccc3)c(=O)[nH]c2=O)c1 | / | 23.9 | 28.3* | 10.6
SMILES | HIF activator | 697 NFkB inh | CFTR F508del cor | Jurkat NFkB inh
O=c1cc(-c2ccccc2)nc2cc(-c3ccc(F)cc3)[nH]n12 | 0.6 | -85.1 | -0.9 | -7.7
CCC(=O)Nc1ccc2c(c1)OC[C@@H](C)N(C(=O)Cc1cccnc1)C[C@@H](C)[C@H](OC)CN(C)C2=O | / | / | 0.1 | /
CCCC#Cc1ccc2c(c1)O[C@H](CN(C)C(=O)CN(C)C)[C@@H](C)CN([C@H](C)CO)S2(=O)=O | / | / | 1.8 | /
CC(C)CC#Cc1ccc2c(c1)O[C@@H](CN(C)C(=O)Nc1ccccc1F)[C@H](C)CN([C@@H](C)CO)S2(=O)=O | / | / | 4.2 | /
C1CCC2(CC1)C1=C(CCCC1)Nc1nnnn12 | 125.8* | -0.3 | / | -6.1
CCCCC(=O)NC(c1ccco1)c1cc(Cl)c2cccnc2c1O (stereo not drawn) | -0.3 | -14.8 | 0.3 | -8.8
CO[C@H]1CN(C)C(=O)c2ccc(NC(=O)CC(F)(F)F)cc2OC[C@H](C)N(C(C)=O)C[C@H]1C | / | / | -1.9 | /
COc1ccc2c3c(n(C)c2c1)[C@@H](CO)N(CC1CCOCC1)CC31CCN(Cc2nccs2)CC1 | / | / | 1.6 | /
Brc1ccc(/C=N/Nc2ccc3ccccc3n2)cc1 | 2.7 | -92.9 | / | -76.3
COCC(=O)Nc1ccc2c(c1)[C@H]1C[C@@H](CC(=O)NCc3cccnc3)O[C@H](CO)[C@H]1O2 | / | / | -4.6 | /
O=C(Cc1ccc(Cl)c(Cl)c1)OCC(=O)c1ccc[nH]1 | -0.6 | -25.3 | / | -6.7
CCN(CC)S(=O)(=O)c1cccc(C(=O)N/N=C(\C)c2ccc(O)cc2O)c1 | 12.8* | 4.6 | 0.1 | 24.6
CC(=O)c1ccc(Nc2cc(C)nc3c(C)cc(C)cc23)cc1 | 0.4 | -66.5 | 16.6* | 47.8
O=C(Nc1ccccc1F)N[C@@H]1CC[C@H](CCNC(=O)C2CCC2)O[C@H]1CO | / | / | -2.1 | /
CC(=O)N(C)C[C@@H]1Oc2cc(C3=CCCC3)ccc2S(=O)(=O)N([C@H](C)CO)C[C@H]1C | / | / | 2.3 | /
COc1cccc(-c2ccc([C@@H]3[C@H]4CN(C(=O)C5CCC5)CC(=O)N4[C@H]3CO)cc2)c1 | / | / | 1.7 | /
CC(=O)c1c(C)[nH]c(C(=O)OCC(=O)NCc2ccc(Cl)cc2)c1C | / | -13.8 | 11.6* | 11.9
CCOC(=O)c1sc(NC(=O)c2c(CC)noc2C)nc1C | / | 16.5 | 14.2* | -11.2
CC(C)Nc1nc(Nc2ccc(C#N)cc2)c2sccc2n1 | / | / | 8.1* | /
Cc1ccn2cc(-c3ccc(O)c(O)c3)nc2c1 | 29.6* | -93.4 | 0.2 | -37.8
COc1ccc(C(=O)/C=C2/C(=O)Nc3ccccc32)c(OC)c1 | 1.2 | -2.1 | 2.0 | 13.8
O=c1[nH]c2ccccc2nc1-c1ccccc1 | 1.2 | -15.4 | -0.2 | -21.1
CCN(CC(=O)Nc1ccc2c(c1)OCCO2)CC(=O)Nc1ccc2c(c1)OCO2 | 54.0* | 22.2 | 0.7 | 9.9
COCC(=O)N1CC2(CCN(Cc3ccccc3)CC2)c2c(n(C)c3cc(OC)ccc23)[C@H]1CO | / | / | -1.9 | /
C[C@@H]1CN([C@H](C)CO)C(=O)Cc2cc(NS(=O)(=O)c3cn(C)cn3)ccc2O[C@@H]1CN(C)Cc1ccc(C(=O)Nc2ccccc2N)cc1 | / | / | 1.0 | /
SMILES | HIF activator | 697 NFkB inh | CFTR F508del cor | Jurkat NFkB inh
CCN1/C(=C\c2ccc3cc(C)ccc3[n+]2CC)Sc2cc(C)c(C)cc21 | -0.7 | / | 61.8* | /
CCOc1ccc(S(=O)(=O)Nc2cc(SCC(=O)O)c(O)c3ccccc23)cc1 | -0.2 | / | -3.8 | /
C[C@H]1CN([C@@H](C)CO)C(=O)c2cc(-c3ccncc3)cnc2O[C@H]1CN(C)C(=O)NC1CCCC1 | / | / | -0.6 | /
NC(=O)c1sc2nc(-c3cccnc3)ccc2c1N | 1.4 | 1.9 | 1.5 | -5.1
COc1ccccc1N1CCN(Cc2ccc(O)c3ncccc23)CC1 | 26.9* | -2.8 | / | 31.0
COCC(=O)Nc1ccc2c(c1)C(=O)N(C)C[C@@H](OC)[C@@H](C)CN(Cc1cccnc1)[C@H](C)CO2 | / | / | -2.2 | /
